According to the supplement of paper PMC11732987, “Enantioselective OTUD7B fragment discovery through chemoproteomics screening and high-throughput optimisation” (Communications Chemistry, 2025):

Columns and labels:
Assay in all cases: log2 ratio of Biotin-Ahx-Ub-VS probe labelling (fragment/DMSO); higher = less target engagement (more negative = stronger competition), active = hit call of the paper (q ≤ 0.05, log2 ratio ≤ -1)
Conditions in all cases: compound concentration: 200 uM; treatment time: 3 h
USP19 = molecular target: T1, USP19 (UniProt O94966)
T1 sequence (whole entry): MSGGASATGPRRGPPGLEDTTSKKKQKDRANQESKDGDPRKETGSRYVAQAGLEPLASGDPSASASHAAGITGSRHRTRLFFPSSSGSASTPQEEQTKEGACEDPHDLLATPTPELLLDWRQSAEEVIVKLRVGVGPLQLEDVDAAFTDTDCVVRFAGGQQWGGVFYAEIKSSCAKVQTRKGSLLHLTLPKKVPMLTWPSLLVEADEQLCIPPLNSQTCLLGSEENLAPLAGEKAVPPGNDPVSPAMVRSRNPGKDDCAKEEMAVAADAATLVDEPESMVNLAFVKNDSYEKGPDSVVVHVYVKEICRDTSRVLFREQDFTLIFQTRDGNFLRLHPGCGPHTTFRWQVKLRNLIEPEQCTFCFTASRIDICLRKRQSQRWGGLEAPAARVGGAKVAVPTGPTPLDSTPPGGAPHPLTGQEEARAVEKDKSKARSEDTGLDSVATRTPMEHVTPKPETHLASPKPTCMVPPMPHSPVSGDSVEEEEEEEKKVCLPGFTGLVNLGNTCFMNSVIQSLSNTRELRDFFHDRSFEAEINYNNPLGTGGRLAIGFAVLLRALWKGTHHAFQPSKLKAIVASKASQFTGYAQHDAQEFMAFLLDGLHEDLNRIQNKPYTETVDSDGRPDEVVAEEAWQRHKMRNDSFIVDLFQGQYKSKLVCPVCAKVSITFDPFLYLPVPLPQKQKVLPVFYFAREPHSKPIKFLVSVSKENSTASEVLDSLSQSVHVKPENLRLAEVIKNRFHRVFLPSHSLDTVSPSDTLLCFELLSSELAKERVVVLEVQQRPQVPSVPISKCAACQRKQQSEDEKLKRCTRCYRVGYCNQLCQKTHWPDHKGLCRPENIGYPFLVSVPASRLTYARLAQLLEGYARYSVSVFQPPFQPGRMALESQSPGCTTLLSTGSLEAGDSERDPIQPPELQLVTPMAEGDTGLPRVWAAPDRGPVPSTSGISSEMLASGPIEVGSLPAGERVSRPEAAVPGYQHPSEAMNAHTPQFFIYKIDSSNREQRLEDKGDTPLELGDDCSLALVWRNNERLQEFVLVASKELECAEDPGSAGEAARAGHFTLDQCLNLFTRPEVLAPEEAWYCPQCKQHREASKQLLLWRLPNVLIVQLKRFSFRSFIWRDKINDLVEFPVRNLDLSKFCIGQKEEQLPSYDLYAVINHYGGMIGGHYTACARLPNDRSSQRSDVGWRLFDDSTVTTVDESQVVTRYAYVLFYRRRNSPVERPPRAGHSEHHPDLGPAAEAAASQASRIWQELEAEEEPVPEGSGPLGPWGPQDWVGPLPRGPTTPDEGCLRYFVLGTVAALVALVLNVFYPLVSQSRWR
Outline: (§1)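 Global-median-normalised Spectronaut label-free quantities were compared by unpaired t-test, and values are average log2 ratios of fragment over vehicle. Only proteins with ≥2 unique peptides were used. HEK293T lysate (495 µg per sample) was treated in triplicate with fragment at 200 µM or vehicle for 3 h and then with Biotin-Ahx-Ub-VS at 0.5 µM final for 1 h. Labelled DUBs were then NeutrAvidin-enriched, digested with LysC and trypsin, and run by diaPASEF LC-MS/MS.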

USP22 = molecular target: T2, USP22 (UniProt Q9UPT9)
T2 sequence (whole entry): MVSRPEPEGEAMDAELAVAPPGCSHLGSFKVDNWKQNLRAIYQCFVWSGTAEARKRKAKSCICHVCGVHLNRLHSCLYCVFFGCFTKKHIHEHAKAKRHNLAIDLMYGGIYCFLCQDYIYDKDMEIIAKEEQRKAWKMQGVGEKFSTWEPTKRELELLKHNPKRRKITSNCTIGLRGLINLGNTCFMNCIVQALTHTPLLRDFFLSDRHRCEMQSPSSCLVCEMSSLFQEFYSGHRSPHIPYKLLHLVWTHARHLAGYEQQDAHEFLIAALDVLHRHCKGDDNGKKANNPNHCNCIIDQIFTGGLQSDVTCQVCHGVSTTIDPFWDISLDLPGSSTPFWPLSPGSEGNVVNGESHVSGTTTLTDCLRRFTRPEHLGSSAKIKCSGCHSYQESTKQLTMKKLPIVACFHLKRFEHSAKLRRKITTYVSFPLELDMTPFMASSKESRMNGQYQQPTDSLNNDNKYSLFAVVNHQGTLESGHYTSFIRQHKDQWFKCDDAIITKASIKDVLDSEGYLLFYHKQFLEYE
Outline: as §1

USP24 = USP24 (UniProt Q9UPU5)
Outline: as §1

USP25 = molecular target: T3, USP25 (UniProt Q9UHP3)
T3 sequence (whole entry): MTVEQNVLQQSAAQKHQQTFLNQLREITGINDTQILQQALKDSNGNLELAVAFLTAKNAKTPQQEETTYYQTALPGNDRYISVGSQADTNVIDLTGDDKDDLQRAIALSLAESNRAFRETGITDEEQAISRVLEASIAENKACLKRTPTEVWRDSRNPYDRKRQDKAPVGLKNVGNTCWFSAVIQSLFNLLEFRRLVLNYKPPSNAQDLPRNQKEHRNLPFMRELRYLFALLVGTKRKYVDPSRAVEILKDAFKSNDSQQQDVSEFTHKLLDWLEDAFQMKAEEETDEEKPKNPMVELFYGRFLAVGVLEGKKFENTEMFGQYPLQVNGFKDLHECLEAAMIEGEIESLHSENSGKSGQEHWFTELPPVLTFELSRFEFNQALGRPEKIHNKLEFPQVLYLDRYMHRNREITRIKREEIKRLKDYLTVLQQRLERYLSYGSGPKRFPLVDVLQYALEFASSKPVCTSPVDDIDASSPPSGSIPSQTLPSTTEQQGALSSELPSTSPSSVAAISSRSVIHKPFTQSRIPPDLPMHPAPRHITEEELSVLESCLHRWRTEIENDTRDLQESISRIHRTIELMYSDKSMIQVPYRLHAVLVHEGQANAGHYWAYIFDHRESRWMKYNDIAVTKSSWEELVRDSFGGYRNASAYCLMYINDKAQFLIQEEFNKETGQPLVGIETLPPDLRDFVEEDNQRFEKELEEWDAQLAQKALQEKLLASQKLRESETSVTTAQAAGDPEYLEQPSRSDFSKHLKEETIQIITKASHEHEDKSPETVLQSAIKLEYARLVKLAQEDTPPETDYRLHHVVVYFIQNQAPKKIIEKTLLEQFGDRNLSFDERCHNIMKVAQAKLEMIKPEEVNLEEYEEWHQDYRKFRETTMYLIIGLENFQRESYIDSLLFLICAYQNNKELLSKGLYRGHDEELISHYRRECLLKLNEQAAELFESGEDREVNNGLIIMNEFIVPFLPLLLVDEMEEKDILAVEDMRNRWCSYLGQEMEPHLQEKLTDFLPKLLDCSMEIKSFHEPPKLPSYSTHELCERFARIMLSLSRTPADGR
Outline: as §1

USP28 = molecular target: T4, USP28 (UniProt Q96RU2)
T4 sequence (whole entry): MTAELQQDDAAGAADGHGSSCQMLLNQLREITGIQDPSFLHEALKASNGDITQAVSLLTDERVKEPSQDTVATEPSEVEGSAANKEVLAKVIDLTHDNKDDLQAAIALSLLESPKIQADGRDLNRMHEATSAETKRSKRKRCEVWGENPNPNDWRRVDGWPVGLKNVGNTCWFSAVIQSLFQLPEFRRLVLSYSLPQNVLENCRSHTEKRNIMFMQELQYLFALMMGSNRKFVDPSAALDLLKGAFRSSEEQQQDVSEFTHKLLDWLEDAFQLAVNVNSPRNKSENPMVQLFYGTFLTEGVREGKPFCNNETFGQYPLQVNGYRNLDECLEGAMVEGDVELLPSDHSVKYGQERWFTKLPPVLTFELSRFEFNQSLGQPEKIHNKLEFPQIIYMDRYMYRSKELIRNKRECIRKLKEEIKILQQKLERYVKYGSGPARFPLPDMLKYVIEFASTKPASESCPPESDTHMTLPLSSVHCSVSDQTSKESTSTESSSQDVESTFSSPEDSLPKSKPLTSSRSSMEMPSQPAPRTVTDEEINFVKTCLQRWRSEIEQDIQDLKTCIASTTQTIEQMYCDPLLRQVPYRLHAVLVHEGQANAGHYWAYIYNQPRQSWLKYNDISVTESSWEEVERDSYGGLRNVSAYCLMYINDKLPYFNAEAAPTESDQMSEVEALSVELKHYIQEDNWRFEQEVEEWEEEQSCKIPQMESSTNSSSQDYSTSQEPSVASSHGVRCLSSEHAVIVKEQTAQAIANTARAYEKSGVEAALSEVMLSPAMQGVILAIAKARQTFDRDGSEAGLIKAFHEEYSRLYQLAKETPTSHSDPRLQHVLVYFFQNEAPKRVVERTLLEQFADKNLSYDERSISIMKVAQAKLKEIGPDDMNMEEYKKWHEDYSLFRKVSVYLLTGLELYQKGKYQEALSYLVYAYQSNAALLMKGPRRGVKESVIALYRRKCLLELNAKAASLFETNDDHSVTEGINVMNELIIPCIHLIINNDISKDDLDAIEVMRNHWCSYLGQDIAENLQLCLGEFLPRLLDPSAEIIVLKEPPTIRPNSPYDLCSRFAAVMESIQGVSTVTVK
Outline: as §1

Measured: log2 ratio of Biotin-Ahx-Ub-VS probe labelling

USP24, sequence (Q9UPU5 whole entry): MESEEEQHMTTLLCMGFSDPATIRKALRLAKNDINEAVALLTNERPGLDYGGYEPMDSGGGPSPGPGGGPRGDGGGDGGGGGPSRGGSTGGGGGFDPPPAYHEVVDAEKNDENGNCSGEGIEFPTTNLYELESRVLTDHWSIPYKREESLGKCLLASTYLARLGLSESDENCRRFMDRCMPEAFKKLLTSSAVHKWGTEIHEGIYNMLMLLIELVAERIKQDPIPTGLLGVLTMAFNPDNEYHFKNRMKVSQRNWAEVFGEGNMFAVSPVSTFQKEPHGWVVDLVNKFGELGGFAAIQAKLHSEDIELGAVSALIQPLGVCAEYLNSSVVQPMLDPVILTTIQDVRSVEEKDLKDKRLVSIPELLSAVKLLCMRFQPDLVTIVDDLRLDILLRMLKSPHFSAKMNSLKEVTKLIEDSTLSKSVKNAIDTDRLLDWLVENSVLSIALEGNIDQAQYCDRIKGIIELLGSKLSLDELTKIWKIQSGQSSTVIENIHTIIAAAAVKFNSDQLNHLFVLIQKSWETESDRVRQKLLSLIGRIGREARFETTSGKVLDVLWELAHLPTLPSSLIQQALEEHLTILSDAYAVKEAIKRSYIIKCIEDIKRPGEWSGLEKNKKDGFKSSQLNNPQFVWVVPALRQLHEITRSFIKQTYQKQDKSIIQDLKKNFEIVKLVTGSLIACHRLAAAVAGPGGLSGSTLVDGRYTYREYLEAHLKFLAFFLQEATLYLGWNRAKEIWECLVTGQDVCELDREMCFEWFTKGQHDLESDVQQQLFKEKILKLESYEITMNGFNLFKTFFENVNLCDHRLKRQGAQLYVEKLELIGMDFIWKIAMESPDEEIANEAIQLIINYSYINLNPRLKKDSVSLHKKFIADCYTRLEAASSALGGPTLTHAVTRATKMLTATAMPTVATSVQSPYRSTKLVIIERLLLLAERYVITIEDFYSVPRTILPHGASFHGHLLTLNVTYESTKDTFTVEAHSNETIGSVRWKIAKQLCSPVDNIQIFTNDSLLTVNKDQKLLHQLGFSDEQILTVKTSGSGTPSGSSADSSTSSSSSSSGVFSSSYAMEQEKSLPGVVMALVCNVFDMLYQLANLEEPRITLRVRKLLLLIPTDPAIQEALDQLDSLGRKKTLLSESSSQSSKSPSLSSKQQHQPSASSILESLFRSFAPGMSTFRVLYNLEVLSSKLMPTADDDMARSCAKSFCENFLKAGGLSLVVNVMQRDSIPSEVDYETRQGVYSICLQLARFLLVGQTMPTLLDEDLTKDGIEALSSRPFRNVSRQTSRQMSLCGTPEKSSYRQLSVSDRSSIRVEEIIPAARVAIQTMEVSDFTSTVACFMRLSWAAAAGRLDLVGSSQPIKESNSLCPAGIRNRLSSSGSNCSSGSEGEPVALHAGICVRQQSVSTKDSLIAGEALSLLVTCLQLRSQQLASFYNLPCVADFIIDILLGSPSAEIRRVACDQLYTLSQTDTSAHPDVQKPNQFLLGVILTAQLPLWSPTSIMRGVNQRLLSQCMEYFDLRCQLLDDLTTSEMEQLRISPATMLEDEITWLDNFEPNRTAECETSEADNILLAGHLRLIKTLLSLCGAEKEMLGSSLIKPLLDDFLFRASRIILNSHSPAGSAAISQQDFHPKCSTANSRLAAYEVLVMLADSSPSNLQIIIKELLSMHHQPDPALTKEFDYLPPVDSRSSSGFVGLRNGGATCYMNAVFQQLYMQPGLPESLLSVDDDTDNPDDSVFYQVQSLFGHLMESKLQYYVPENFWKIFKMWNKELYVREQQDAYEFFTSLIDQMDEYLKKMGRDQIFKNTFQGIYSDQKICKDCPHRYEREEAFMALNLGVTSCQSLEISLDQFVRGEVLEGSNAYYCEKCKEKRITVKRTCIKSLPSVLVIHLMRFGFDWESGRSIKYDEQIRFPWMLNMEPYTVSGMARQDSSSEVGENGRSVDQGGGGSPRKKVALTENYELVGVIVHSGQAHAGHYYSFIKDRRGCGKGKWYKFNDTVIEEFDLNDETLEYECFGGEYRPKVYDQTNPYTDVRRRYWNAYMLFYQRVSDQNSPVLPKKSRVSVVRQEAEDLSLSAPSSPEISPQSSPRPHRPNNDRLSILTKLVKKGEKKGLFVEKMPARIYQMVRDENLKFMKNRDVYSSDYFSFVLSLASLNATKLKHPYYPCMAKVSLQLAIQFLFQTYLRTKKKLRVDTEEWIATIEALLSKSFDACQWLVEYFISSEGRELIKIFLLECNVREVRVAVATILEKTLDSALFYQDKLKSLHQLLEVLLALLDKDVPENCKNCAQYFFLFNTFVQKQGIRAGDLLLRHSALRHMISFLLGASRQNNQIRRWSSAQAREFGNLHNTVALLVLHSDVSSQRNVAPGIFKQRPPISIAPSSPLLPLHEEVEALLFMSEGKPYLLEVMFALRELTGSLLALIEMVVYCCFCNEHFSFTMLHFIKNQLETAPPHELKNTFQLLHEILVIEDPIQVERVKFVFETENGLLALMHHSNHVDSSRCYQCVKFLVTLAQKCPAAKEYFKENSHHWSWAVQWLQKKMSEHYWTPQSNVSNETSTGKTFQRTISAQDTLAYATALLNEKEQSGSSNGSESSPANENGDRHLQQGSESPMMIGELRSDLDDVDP

CN(CCc1ncc(Br)cn1)C(=O)CCl.Cl
inactive: USP19 -0.155 | USP22 -0.0976 | USP24 -0.487 | USP25 -0.445 | USP28 -0.622
